Assay results taken from the supplement of paper PMC7156485.
Where “and” joins values, the source holds several entries; their conditions need not be identical. Identical values can stand only once. Counter-ions that a name gives are not always drawn. Unmarked numbers belong to inactive results.
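Note: TDF is a line of transformed human dermal fibroblasts of mesenchymal origin.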

What follows are molecules tested on TDF (assay: H1.0 immunofluorescence intensity relative to DMSO (% of DMSO); higher = stronger H1.0 induction, active = 120 or more). Settings: concentration: 10 µM; 24 h.
Procedure, shortened: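 HCC1569 and TDF cells were seeded at 800 per well in 384-well plates in RPMI with 10% FBS and treated with compounds at 10 µM for 24 h at 37 °C, in triplicate. After fixation in 3.7% formaldehyde, cells were stained with a rabbit anti-H1.0 antibody, an AlexaFluor 647 secondary and DAPI, and six fields per well were imaged at ×10. H1.0 nuclear intensity or cell number is given as percent of the plate control, using the median of replicates, with HCC1569 values smoothed for positional effects.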
`O=C(O)c1ccccc1Nc1cccc(C(F)(F)F)c1` [Flufenamic acid] gave an H1.0 immunofluorescence intensity of 91.9.
With `CN(C)CCOC(C)(c1ccccc1)c1ccccn1.O=C(O)CCC(=O)O` (stereo not given) [Doxylamine succinate] the H1.0 immunofluorescence intensity was 97.5.
`Br.CCSC(=N)N` [S-Ethylisothiourea hydrobromide] was tested, and the H1.0 immunofluorescence intensity was 97.1.
`NCC1OC(OC2C(CO)OC(OC3C(O)C(N)CC(N)C3OC3OC(CN)C(O)C(O)C3N)C2O)C(N)C(O)C1O` (stereo not given) [Neomycin] was tested, and the H1.0 immunofluorescence intensity was 100.
Molecule `CN(c1ncccc1CNc1nc(Nc2ccc3c(c2)CC(=O)N3)ncc1C(F)(F)F)S(C)(=O)=O` has an H1.0 immunofluorescence intensity of 116.
Molecule `O=C(O)C1=CC(=C(c2ccc(O)c(C(=O)O)c2)c2ccc(O)c(C(=O)O)c2)C=CC1=O` [Aurintricarboxylic acid] has an H1.0 immunofluorescence intensity of 89.4.
Molecule `CCCCCC=CCC=CC=CC=CC(SCC(N)C(=O)NCC(=O)O)C(O)CCCC(=O)O` (stereo not given) [Leukotriene D4] has an H1.0 immunofluorescence intensity of 92.1.
`CC(=O)Oc1ccccc1C(=O)Nc1ncc([N+](=O)[O-])s1` [2-{[(5-nitro-1,3-thiazol-2-yl)amino]carbonyl}phenyl acetate] was tested, and the H1.0 immunofluorescence intensity was 98.5.
With `C=CCn1c(=O)c2c(nc(-c3ccc(S(=O)(=O)O)cc3)n2C)n(C)c1=O` [1-Allyl-3,7-dimethyl-8-p-sulfophenylxanthine] the H1.0 immunofluorescence intensity was 99.2.
For `c1ccc2c(-c3ccncc3)c[nH]c2c1` [Rho Kinase Inhibitor III, Rockout], the H1.0 immunofluorescence intensity was 86.9.
`CS(=O)(=O)O.O=C1Nc2ccc(-c3cccnc3)cc2C1=Cc1ccc[nH]1` [JAK3 Inhibitor VI] was tested, and the H1.0 immunofluorescence intensity was 108.
For `CNc1cc2c(Nc3cccc(Br)c3)ncnc2cn1`, the H1.0 immunofluorescence intensity was 91.3.
`COc1ccc2c(c1)c(CC(=O)O)c(C)n2C(=O)c1ccc(Cl)cc1` [Indomethacin] was tested, and the H1.0 immunofluorescence intensity was 91.3.
Molecule `COc1ccccc1O` [Guaiacol] has an H1.0 immunofluorescence intensity of 92.7.
With `CN(C)c1ccc(C=C2C(=O)Nc3ccccc32)cc1` the H1.0 immunofluorescence intensity was 97 and 108 and 101.
Molecule `Cc1cc(C(C)(C)C)c(O)c(C)c1CC1=NCCN1.Cl` [Oxymetazoline hydrochloride] has an H1.0 immunofluorescence intensity of 93.9.
`O=C(O)Cc1c[nH]c2ccc(O)cc12` [5-Hydroxyindolacetic acid] was tested, and the H1.0 immunofluorescence intensity was 99.9.
Work on `COc1cc2ncc(-c3ccccc3)nc2cc1OC` yielded an H1.0 immunofluorescence intensity of 94.
Work on `CCC1OC(=O)C(C)C(OC2CC(C)(OC)C(O)C(C)O2)C(C)C(OC2OC(C)CC(N(C)C)C2O)C(C)(O)CC(C)C(=NOCOCCOC)C(C)C(O)C1(C)O` (stereo not given) [Roxithromycin] yielded an H1.0 immunofluorescence intensity of 95.2.
`Cc1ccccc1CNc1ncnc2c1ncn2C1OC(CO)C(O)C1O` (stereo not given) [Metrifudil] was tested, and the H1.0 immunofluorescence intensity was 93.7.
`O=C1c2cccc(O)c2C(=O)c2c(O)cc(CO)cc21` [Aloe-emodine] was tested, and the H1.0 immunofluorescence intensity was 97.3.
`C=CCc1ccc(O)c(-c2ccc(O)c(CC=C)c2)c1` [Honokiol] was tested, and the H1.0 immunofluorescence intensity was 81.
`C#CC1(O)CCC2C3C(C)CC4=C(CCC(=O)C4)C3CCC21C` (stereo not given) [Tibolone] gave an H1.0 immunofluorescence intensity of 102.
`Cl.NC(=NCc1ccccc1)NC(=O)c1nc(Cl)c(N)nc1N` [Benzamil hydrochloride] gave an H1.0 immunofluorescence intensity of 92.3.
`CCN(Cc1ccccc1)C(=O)Cn1c(=O)n(C)c2cnc(-c3ccccc3)nc21` was tested, and the H1.0 immunofluorescence intensity was 156 (active).
`O=C1NC(C(=O)O)CS1` (stereo not given) [Procysteine] showed an H1.0 immunofluorescence intensity of 97.1.
`O=C(O)c1cn(C2CC2)c2cc(N3C[C@@H]4C[C@H]3CN4)c(F)cc2c1=O` gave an H1.0 immunofluorescence intensity of 91.9.
With `O=C(NCCO)c1cc(C(=O)NCCO)cc(C(=O)NCCO)c1` the H1.0 immunofluorescence intensity was 95.2.
Work on `CCCCCCCCCCCCCCCC(O)C(N)CO` (stereo not given) [Dihydrosphingosine] yielded an H1.0 immunofluorescence intensity of 98.8.
For `C[N+]1(CCCCC[N+]2(C)CCCC2)CCCC1.O=C([O-])C(O)C(O)C(=O)O.O=C([O-])C(O)C(O)C(=O)O` [Pentolinium di[L(+)-tartrate]], the H1.0 immunofluorescence intensity was 92.6.
In the case of `CCCCCCCCCCCCCCCCOCC(CO)OC` (stereo not given) [1-Hexadecyl-2-O-methyl-glycerol], the H1.0 immunofluorescence intensity is reported as 95.3.
`CC1C(=O)OC2CC34C5CC(C(C)(C)C)C36C(OC(=O)C6O)OC4(C(=O)O5)C21O` (stereo not given) [Ginkgolide A] gave an H1.0 immunofluorescence intensity of 92.3.
Molecule `CCOC(=O)C1=C(C)NC(C)=C(C(=O)OC)C1c1cccc(Cl)c1Cl` (stereo not given) [Felodipine] has an H1.0 immunofluorescence intensity of 86.3.
`CC(=O)OC1CC2(C)C(CC(O)C3C4(C)CCC(O)C(C)C4CCC32C)C1=C(CCC=C(C)C)C(=O)[O-].[Na+]` (stereo not given) [Fusidic acid sodium] gave an H1.0 immunofluorescence intensity of 89.5.
In the case of `CN1C(CC(=O)c2ccccc2)CCCC1CC(O)c1ccccc1.Cl` (stereo not drawn) [alpha-Lobeline hydrochloride], the H1.0 immunofluorescence intensity is reported as 93.7.
`Cc1cc(CS(=O)(=O)c2ccccc2)cc(OCc2ccc(CN3CCC[C@@H]3CO)cc2)c1` [PF-543 hydrochloride] gave an H1.0 immunofluorescence intensity of 102.
With `OCC1OC(n2cnc3c(Nc4ccccc4)ncnc32)C(O)C1O` (stereo not given) [N6-Phenyladenosine] the H1.0 immunofluorescence intensity was 86.1.
In the case of `OCCN1CCN(CCCN2c3ccccc3Sc3ccc(Cl)cc32)CC1` [Perphenazine], the H1.0 immunofluorescence intensity is reported as 116.
With `C=CCc1ccc(O)c(-c2cc(CC=C)ccc2O)c1` [Magnolol] the H1.0 immunofluorescence intensity was 91.7.
In the case of `CCc1c(CC(N)=O)c2cc(OCCCP(=O)(O)O)ccc2n1Cc1ccccc1`, the H1.0 immunofluorescence intensity is reported as 96.
